Measurements as given in PubChem BioAssay (EPA / NIEHS).
Where “and” joins values, the source holds several entries; their conditions need not be identical. Equal entries are not always repeated. Results filed as inconclusive are left out. Some compounds were tested as several samples or in several runs, with calls that do not always agree. Calls of active or inactive are those of the source. How the source made its calls, unless noted: active means hit-call score of the fitted dose curve at least 0.9, where 1 is the maximum; inactive means score below 0.9.

Assays:
[1] = ATG_TAL_CIS: Attagene CIS-FACTORIAL HepG2 Assay for human TAL Basal Promoter (AID 2282966); details: HepG2 Attagene cis-factorial TAL promoter reporter; actives raise or lower the signal;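 further: background control endpoint measuring basal TAL promoter reporter mRNA not a specific factor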
Method in brief: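 Basal-promoter background-control endpoint from a multiplexed HepG2 reporter panel. Cells were exposed 24 h, then reporter mRNA was read by RT-PCR/CE fluorescence and fitted in both directions relative to DMSO.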

[2] = ATG_TGFb_CIS: Attagene CIS-FACTORIAL HepG2 Assay for human Transforming Growth Factor (TGF) (AID 2282967); details: HepG2 Attagene CIS TGFb reporter, mRNA transcription; actives raise or lower the signal
Method in brief: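 HepG2 cells transiently transfected with cis-promoter-driven multiple reporter units measure endogenous TF activity; reporter mRNA quantified at 24 h by RT-PCR, FAM labeling, HpaI digestion and capillary electrophoresis. Bidirectional fit vs DMSO.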

[3] = molecular target: Nuclear receptor subfamily 1 group I member 3 (Homo sapiens) (UniProt Q14994); experiment: ATG_CAR_TRANS: Attagene TRANS-FACTORIAL HepG2 Assay for human Constitutive Androstane Receptor (CAR) (AID 2282969; active means hit-call score of the fitted dose curve at least 0.9, where 1 is the maximum;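 further: activators raise reporter mRNA above DMSO so AC50 marks induction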); details: HepG2 Attagene TRANS-FACTORIAL CAR reporter
Nuclear receptor subfamily 1 group I member 3 (Homo sapiens), sequence (Q14994 whole entry, looked up, the tested form may be a part): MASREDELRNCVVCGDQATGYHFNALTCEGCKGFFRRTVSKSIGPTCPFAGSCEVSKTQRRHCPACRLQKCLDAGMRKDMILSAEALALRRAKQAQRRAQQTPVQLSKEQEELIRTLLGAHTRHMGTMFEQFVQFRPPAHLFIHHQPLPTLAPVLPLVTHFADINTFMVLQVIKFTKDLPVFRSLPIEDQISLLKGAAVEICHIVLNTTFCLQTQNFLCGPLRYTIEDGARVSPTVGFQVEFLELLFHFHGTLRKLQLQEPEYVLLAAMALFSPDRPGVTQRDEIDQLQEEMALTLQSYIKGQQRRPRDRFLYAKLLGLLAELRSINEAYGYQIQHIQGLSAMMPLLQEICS
Method in brief: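 Steps: transient transfection of HepG2 with multiple GAL4-UAS reporter units; 24 h compound incubation; RNA isolation, RT-PCR, 6-FAM primer extension, HpaI digest; capillary electrophoresis. Gain-of-signal relative to DMSO negative control.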

[4] = molecular target: X-box-binding protein 1 (Homo sapiens) (UniProt P17861); experiment: ATG_Xbp1_CIS: Attagene CIS-FACTORIAL HepG2 Assay for human X-box Binding Protein 1 (XBP1) (AID 2282972); details: HepG2 XBP1 cis-element reporter, Attagene multiplex; actives raise or lower the signal
X-box-binding protein 1 (Homo sapiens), sequence (P17861 whole entry, looked up): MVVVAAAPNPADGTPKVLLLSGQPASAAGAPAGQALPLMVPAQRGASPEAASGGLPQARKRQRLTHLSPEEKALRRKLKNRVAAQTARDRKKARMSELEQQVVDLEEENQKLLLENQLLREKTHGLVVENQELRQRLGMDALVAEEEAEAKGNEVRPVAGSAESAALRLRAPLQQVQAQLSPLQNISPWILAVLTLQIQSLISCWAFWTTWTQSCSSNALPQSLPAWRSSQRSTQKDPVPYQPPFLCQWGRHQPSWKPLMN
Method in brief: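 Changes in reporter transcript abundance, read by RT-PCR and capillary electrophoresis, reflect endogenous transcription factor activity. Transfected HepG2 cells received compound for 24 hours; DMSO defined baseline for bidirectional analysis.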

[5] = ATG_M_19_TRANS: Attagene TRANS-FACTORIAL HepG2 Assay for M19 Transcription Factor (Internal Marker) (AID 2282974; active means hit-call score of the fitted dose curve at least 0.9, where 1 is the maximum); details: HepG2 Attagene TRANS-FACTORIAL M19 internal marker reporter
Method in brief: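 Background-control readout: after 24 h chemical exposure of transfected HepG2 carrying GAL4-driven reporter units, RNA was reverse-transcribed, amplified, fluorescently labeled and sized by capillary electrophoresis; gain-of-signal fit against DMSO.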

[6] = ATG_GAL4_TRANS: Attagene TRANS-FACTORIAL HepG2 Assay for GAL4 (Internal Marker) (AID 2282976; active means hit-call score of the fitted dose curve at least 0.9, where 1 is the maximum); details: HepG2 Attagene TRANS GAL4 internal marker reporter
Method in brief: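 Background-control readout: GAL4-UAS reporter transcript in transiently transfected HepG2 cells after 24 h compound exposure. Measured by RT-PCR, 6-FAM primer extension, HpaI digest and capillary electrophoresis; gain-of-signal fit versus DMSO.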

[7] = ATG_VDRE_CIS: Attagene CIS-FACTORIAL HepG2 Assay for human Vitamin D Receptor Element (VDRE) (AID 2282968); details: HepG2 VDRE cis-reporter transcription, actives raise or lower the signal
Method in brief: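 Steps: transfect HepG2 with multiple reporter transcription units; dose chemicals 24 h; isolate RNA; RT-PCR; label with 6-FAM primer extension; HpaI digest; capillary electrophoresis. Curves fitted both directions against DMSO.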

[8] = molecular target: Estrogen receptor (Homo sapiens) (UniProt P03372); experiment: ATG_ERa_TRANS: Attagene TRANS-FACTORIAL HepG2 Assay for human Estrogen Receptor alpha (ERa) (AID 2282970; active means hit-call score of the fitted dose curve at least 0.9, where 1 is the maximum); details: HepG2 Attagene TRANS ERa GAL4 reporter, mRNA
Estrogen receptor (Homo sapiens), sequence (P03372 whole entry, looked up, the tested form may be a part): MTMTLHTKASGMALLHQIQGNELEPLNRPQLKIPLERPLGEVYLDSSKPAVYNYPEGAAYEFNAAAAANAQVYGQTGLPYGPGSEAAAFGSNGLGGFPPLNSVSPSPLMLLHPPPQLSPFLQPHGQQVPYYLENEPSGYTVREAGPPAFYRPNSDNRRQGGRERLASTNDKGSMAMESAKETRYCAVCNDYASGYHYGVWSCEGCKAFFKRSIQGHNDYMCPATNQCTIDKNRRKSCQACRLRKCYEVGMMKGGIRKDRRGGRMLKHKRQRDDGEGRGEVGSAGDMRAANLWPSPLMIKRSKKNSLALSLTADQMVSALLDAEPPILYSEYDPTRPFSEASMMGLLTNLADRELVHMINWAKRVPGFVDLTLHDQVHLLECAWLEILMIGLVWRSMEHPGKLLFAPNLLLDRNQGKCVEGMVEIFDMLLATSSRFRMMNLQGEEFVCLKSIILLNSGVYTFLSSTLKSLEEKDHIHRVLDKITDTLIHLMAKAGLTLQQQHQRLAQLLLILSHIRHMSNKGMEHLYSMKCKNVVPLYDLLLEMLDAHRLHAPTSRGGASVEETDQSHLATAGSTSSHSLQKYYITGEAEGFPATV
Method in brief: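 Gal4-fusion ERa transactivation, measured as reporter transcript level in transiently transfected HepG2 cells. Exposure 24 h; RT-PCR plus capillary electrophoresis with fluorescence detection.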

[9] = molecular target: Estrogen-related receptor gamma (Homo sapiens) (UniProt P62508); experiment: ATG_ERRg_TRANS: Attagene TRANS-FACTORIAL HepG2 Assay for human Estrogen-Related Receptor gamma (ERRg) (AID 2282977; active means hit-call score of the fitted dose curve at least 0.9, where 1 is the maximum;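 further: hits increase reporter signal over DMSO so potencies reflect activators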); details: HepG2 Attagene TRANS reporter, ERRg transactivation
Estrogen-related receptor gamma (Homo sapiens), sequence (P62508 whole entry, looked up, the tested form may be a part): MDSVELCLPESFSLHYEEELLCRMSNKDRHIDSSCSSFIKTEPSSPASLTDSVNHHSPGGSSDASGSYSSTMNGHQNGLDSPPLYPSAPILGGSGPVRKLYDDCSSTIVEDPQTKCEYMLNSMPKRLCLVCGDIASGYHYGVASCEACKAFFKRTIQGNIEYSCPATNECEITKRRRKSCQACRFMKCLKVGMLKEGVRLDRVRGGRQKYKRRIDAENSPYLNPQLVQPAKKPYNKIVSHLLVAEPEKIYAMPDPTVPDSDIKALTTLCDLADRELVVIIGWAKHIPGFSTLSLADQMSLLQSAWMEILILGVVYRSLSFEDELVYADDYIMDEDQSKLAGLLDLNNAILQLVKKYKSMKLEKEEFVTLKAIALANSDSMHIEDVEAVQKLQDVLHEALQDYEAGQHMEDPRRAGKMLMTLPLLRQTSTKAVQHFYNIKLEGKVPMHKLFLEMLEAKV
Method in brief: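 Induction of reporter transcripts through a chimeric NR-Gal4 protein is quantified in transfected human HepG2 liver cells after 24 h chemical exposure, using RT-PCR with capillary electrophoresis detection and DMSO as baseline.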

[10] = molecular target: Steroid hormone receptor ERR1 (Homo sapiens) (UniProt P11474); experiment: ATG_ERRa_TRANS: Attagene TRANS-FACTORIAL HepG2 Assay for human Estrogen-Related Receptor alpha (ERRa) (AID 2282971; active means hit-call score of the fitted dose curve at least 0.9, where 1 is the maximum); details: HepG2 Attagene TRANS reporter, ERRa transactivation
Steroid hormone receptor ERR1 (Homo sapiens), sequence (P11474 whole entry, looked up, the tested form may be a part): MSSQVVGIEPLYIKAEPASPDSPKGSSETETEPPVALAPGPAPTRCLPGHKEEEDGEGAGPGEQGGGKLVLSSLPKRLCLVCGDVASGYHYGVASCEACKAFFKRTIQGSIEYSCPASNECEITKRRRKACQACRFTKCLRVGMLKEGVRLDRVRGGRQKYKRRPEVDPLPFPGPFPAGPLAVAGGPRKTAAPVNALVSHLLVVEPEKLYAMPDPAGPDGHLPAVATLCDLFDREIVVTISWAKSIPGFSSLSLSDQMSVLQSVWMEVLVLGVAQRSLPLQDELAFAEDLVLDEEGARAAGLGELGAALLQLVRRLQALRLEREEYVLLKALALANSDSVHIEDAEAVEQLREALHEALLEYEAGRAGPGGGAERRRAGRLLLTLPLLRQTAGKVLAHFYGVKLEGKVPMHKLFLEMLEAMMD
Method in brief: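 HepG2 cells transiently transfected with GAL4-UAS reporter units and chimeric NR-Gal4 constructs; after 24 hour compound incubation, reporter mRNA quantified by RT-PCR, fluorescent labelling and capillary electrophoresis, gain of signal versus DMSO.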

Oc1ccccc1
outcome [1]: inactive | outcome [2]: inactive | outcome [3]: inactive | outcome [4]: inactive | outcome [5]: inactive | outcome [6]: inactive

CCCCCCCCCCCO
outcome [1]: inactive | outcome [2]: inactive | outcome [7]: inactive | outcome [8]: inactive | AC50 [5]: 158 µM (active) | outcome [6]: inactive

Cc1oc2c(NC(=O)c3c(Cl)cccc3Cl)cccc2c1C(C)(C)O
AC50 [1]: 33.1 µM (active) | outcome [2]: inactive | AC50 [7]: 4.01 µM (active) | outcome [5]: inactive

CN(C)C(=O)C1(N2CCCCC2)CCN(CC[C@@]2(c3ccc(Cl)c(Cl)c3)CN(C(=O)c3ccccc3)CCO2)CC1
outcome [1]: inactive | outcome [2]: inactive | outcome [7]: inactive | outcome [8]: inactive | outcome [9]: inactive

CN(C)c1ccc(C(=C2C=CC(=[N+](C)C)C=C2)c2ccc(N(C)C)cc2)cc1
outcome [1]: inactive | outcome [2]: inactive | outcome [7]: inactive | AC50 [4]: 2.28 µM (active) | outcome [5]: inactive

CCCCCCCCCCCC[N+](C)(C)C
outcome [1]: inactive | outcome [2]: inactive | outcome [7]: inactive | AC50 [4]: 33.4 µM (active) | outcome [4]: inactive | outcome [5]: inactive

Oc1ccc2ccccc2c1
outcome [1]: inactive | outcome [2]: inactive | outcome [7]: inactive | outcome [4]: inactive | outcome [5]: inactive

Cc1ncc(CO)c(CO)c1O
outcome [1]: inactive | outcome [2]: inactive | outcome [7]: inactive | outcome [5]: inactive | outcome [6]: inactive

COc1cccc([C@H](O)C2CCN(CCc3ccc(F)cc3)CC2)c1OC
outcome [1]: inactive | outcome [2]: inactive | outcome [7]: inactive | outcome [8]: inactive | outcome [4]: inactive | outcome [5]: inactive | outcome [6]: inactive

CC(=O)N1CCN(c2ccc(OC[C@H]3CO[C@](Cn4ccnc4)(c4ccc(Cl)cc4Cl)O3)cc2)CC1
outcome [1]: inactive | outcome [2]: inactive | AC50 [7]: 8.88 µM (active) | outcome [8]: inactive | AC50 [4]: 18.3 µM (active) | outcome [5]: inactive

CCCOC(=O)c1cc(O)c(O)c(O)c1
outcome [1]: inactive | outcome [2]: inactive | outcome [7]: inactive | AC50 [8]: 14.5 µM (active) | outcome [5]: inactive

CCO[Si](CCCNC(N)=O)(OCC)OCC
outcome [1]: inactive | outcome [2]: inactive | outcome [7]: inactive | outcome [8]: inactive | outcome [6]: inactive | outcome [9]: inactive

CC(O)CC(C)(C)O (stereo unspecified)
outcome [1]: inactive | outcome [2]: inactive | outcome [7]: inactive | AC50 [4]: 0.0122 µM (active) | outcome [4]: inactive | outcome [5]: inactive | outcome [6]: inactive

CN1C(=O)CC[C@H]1c1cccnc1
outcome [1]: inactive | outcome [2]: inactive | outcome [6]: inactive

COCC(C)OCC(C)OCC(C)O (stereo unspecified)
outcome [1]: inactive | outcome [2]: inactive | outcome [7]: inactive | outcome [8]: inactive | outcome [4]: inactive | outcome [9]: inactive

CC1(C)NC(=O)N(c2ccc([N+](=O)[O-])c(C(F)(F)F)c2)C1=O
outcome [1]: inactive | outcome [2]: inactive | outcome [7]: inactive | outcome [10]: inactive | outcome [4]: inactive | outcome [5]: inactive | outcome [6]: inactive | outcome [9]: inactive

Cc1cn([C@H]2C[C@H](N=[N+]=[N-])[C@@H](CO)O2)c(=O)[nH]c1=O
outcome [1]: inactive | outcome [2]: inactive | outcome [7]: inactive | outcome [10]: inactive | outcome [9]: inactive

OCCO
outcome [1]: inactive | outcome [2]: inactive | outcome [7]: inactive | outcome [8]: inactive | outcome [5]: inactive | outcome [6]: inactive

O=C1O[C@H]([C@@H](O)CO)C(O)=C1O
outcome [1]: inactive | outcome [2]: inactive | outcome [4]: inactive | outcome [5]: inactive | outcome [6]: inactive

O=C=NCCCCCCN=C=O
outcome [1]: inactive | outcome [2]: inactive | outcome [7]: inactive | outcome [8]: inactive | outcome [4]: inactive | outcome [5]: inactive | outcome [6]: inactive

c1ccc2n[nH]nc2c1
outcome [1]: inactive | outcome [2]: inactive | outcome [3]: inactive | outcome [4]: inactive | outcome [5]: inactive | outcome [6]: inactive

CCCCOC(=O)CC(CC(=O)OCCCC)(OC(C)=O)C(=O)OCCCC
outcome [1]: inactive | outcome [2]: inactive | AC50 [7]: 8 µM (active) and 4.3 µM (active) | outcome [4]: inactive | outcome [5]: inactive

Cc1ccc2oc(CN(Cc3ccccc3)C(=O)Nc3c(F)cc(F)cc3F)c(-c3ccc(Cl)cc3)c2c1
outcome [1]: inactive | outcome [2]: inactive | outcome [7]: inactive | outcome [10]: inactive | outcome [4]: inactive | outcome [5]: inactive

CCN(Cc1cccnc1)C(=O)c1cccc(Cl)c1[C@]1(C)C(=O)N(Cc2ccc(OC)cc2OC)c2ccc(Cl)cc21
outcome [1]: inactive | outcome [2]: inactive | AC50 [7]: 1.42 µM (active) | AC50 [4]: 4.01 µM (active) | outcome [6]: inactive

CCOC(=O)O[C@H](C)OC(=O)c1ccc2c(c1)cc(C(=O)NC1CCN(C(C)C)CC1)n2Cc1cc(-c2ccc(Cl)s2)on1
outcome [1]: inactive | outcome [2]: inactive | outcome [7]: inactive | outcome [8]: inactive | outcome [4]: inactive | outcome [6]: inactive

Clc1ccccc1C(c1ccccc1)(c1ccccc1)n1ccnc1
outcome [1]: inactive | outcome [2]: inactive | AC50 [7]: 4.84 µM (active) | outcome [8]: inactive | outcome [6]: inactive | outcome [9]: inactive

O=C(O)c1ccccc1C(=O)OCc1ccccc1
outcome [1]: inactive | outcome [2]: inactive | outcome [3]: inactive | outcome [8]: inactive | outcome [6]: inactive

O=C(Nc1ccc(Cl)cc1)Nc1ccc(Cl)c(Cl)c1
outcome [1]: inactive | outcome [2]: inactive | AC50 [4]: 5.26 µM (active) | outcome [5]: inactive

Cc1cc2c(cc1C(F)(F)F)N(C(=O)Nc1ccc(Oc3cccnc3C)nc1)CC2
outcome [1]: inactive | outcome [2]: inactive | outcome [7]: inactive | outcome [5]: inactive | outcome [9]: inactive
